In the supplement of paper PMC13380429:

System: Vero E6 infected with SARS-CoV-2
Experiment: inhibition of SARS-CoV-2 cytopathic effect; higher = more antiviral protection, active = above 15
Settings: 48 h

Measured: inhibition of SARS-CoV-2 cytopathic effect

C=CC[C@@H]1/C=C(\C)C[C@H](C)C[C@H](OC)[C@H]2O[C@@](O)(C(=O)C(=O)N3CCCC[C@H]3C(=O)O[C@H](/C(C)=C/[C@@H]3CC[C@@H](O)[C@H](OC)C3)[C@H](C)[C@@H](O)CC1=O)[C@H](C)C[C@@H]2OC [tacrolimus]
inactive: 1 nM 0.97% | 8.33 nM 1.42% | 100 nM 2.56% | 833.33 nM 1.67% | 10000 nM 1.14%

CN1CCC(COc2cnc(-c3cccc(Cn4nc(-c5cccc(C#N)c5)ccc4=O)c3)nc2)CC1
inactive: 1 nM 1% | 8.33 nM 1.71% | 100 nM 1.4% | 833.33 nM 2.63% | 10000 nM 9.19%

O=C1NC(=O)c2cc(Nc3ccccc3)c(Nc3ccccc3)cc21
inactive: 1 nM -1.24% | 8.33 nM 1.7% | 100 nM -0.24% | 833.33 nM 0.41% | 10000 nM 1.85%

COc1cc2ncnc(Oc3cccc(NC(=O)Nc4cc(C(C)(C)C(F)(F)F)on4)c3)c2cc1OC
inactive: 1 nM -0.44% | 8.33 nM 0.69% | 100 nM 2.72% | 833.33 nM -0.98% | 10000 nM -6.45%

CN(CCOP(=O)(O)O)C(=N)N [creatinol-phosphate]
inactive: 1 nM -1.02% | 8.33 nM 2.42% | 100 nM 0.89% | 833.33 nM -2.46% | 10000 nM -1.58%

O=C(c1ccccn1)c1cnn2c(-c3ccncc3)ccnc12 [ocinaplon]
inactive: 1 nM 0.32% | 8.33 nM -1.43% | 100 nM -0.52% | 833.33 nM -3.04% | 10000 nM -0.62%

O=c1c(O)c(-c2cc(O)c(O)c(O)c2)oc2cc(O)cc(O)c12 [myricetin]
inactive: 1 nM -0.44% | 8.33 nM 0.2% | 100 nM 3.15% | 833.33 nM 5.8% | 10000 nM 0.05%

Nc1nnc(-c2cccc(Cl)c2Cl)c(N)n1 [lamotrigine]
inactive: 1 nM -2.3% | 8.33 nM -2.08% | 100 nM -1.73% | 833.33 nM -0.07% | 10000 nM 0.08%

Cc1ccccc1OCC(O)CO (stereo not given) [mephenesin]
inactive: 1 nM -1% | 8.33 nM 0.27% | 100 nM 0.3% | 833.33 nM -0.01% | 10000 nM 1.77%

O=C1Nc2cc(Cl)c(Cl)cc2N2CCNC[C@H]12
inactive: 1 nM -0.02% | 8.33 nM -0.54% | 100 nM 1.72% | 833.33 nM 0.92% | 10000 nM 1.67%

CNCCC(Oc1ccccc1OC)c1ccccc1 (stereo not given) [nisoxetine]
inactive: 1 nM -1.97% | 8.33 nM 0.21% | 100 nM 4.4% | 833.33 nM 7.73% | 10000 nM -0.07%

Nc1cccc2c(=O)[nH][nH]c(=O)c12 [monosodium-alpha-luminol]
inactive: 1 nM -0.8% | 8.33 nM 0.14% | 100 nM -1.27% | 833.33 nM -0.92% | 10000 nM 2.06%

N#CC(C#N)=Cc1ccc(O)c(O)c1 [tyrphostin-AG-18]
inactive: 1 nM 2.32% | 8.33 nM 2.46% | 100 nM 0.83% | 833.33 nM 0.73% | 10000 nM 0.85%

CC(C)(C)OC(=O)c1ncn2c1[C@@H]1CCCN1C(=O)c1c(Br)cccc1-2 [bretazenil]
inactive: 1 nM -1.38% | 8.33 nM -4.36% | 100 nM -1.99% | 833.33 nM -3.96% | 10000 nM -1.07%

O=C1NCCNC1c1cccs1 (stereo not given) [tenilsetam]
inactive: 1 nM 3.34% | 8.33 nM 0.52% | 100 nM -1.98% | 833.33 nM -2.12% | 10000 nM -1.68%

NC(=O)C[C@H](N)C(=O)O [L-asparagine]
inactive: 1 nM -2.05% | 8.33 nM -1.93% | 100 nM -3.65% | 833.33 nM -1.45% | 10000 nM -0.9%
